# Reference: PubChem BioAssay AID720518 (National Center for Advancing Translational Sciences (NCATS), 2013)
# Inconclusive results are not listed. Unmarked numbers belong to inactive results. The call rests on the fitted dose curve.
# Test: qHTS for Inhibitors of Cell Surface uPA Generation: Wild-type Protective Antigen (WT-PrAg) Counterscreen for Cherry-picked Compounds; further: 0% is about no effect
# Conditions: cells, WT protective antigen toxicity counterscreen; series mostly up to 115 µM; activity (protection): at the top concentration
row,SMILES,activity (protection)
1,O=c1ccc(S(=O)(=O)N2CCCC2)c[nH]1,-0.609%
2,NC(=O)c1ccc(NC(=O)CN2CCN(S(=O)(=O)c3ccc4ccccc4c3)CC2)cc1,1.81%
3,COc1ccc(NC(=O)Nc2nnc(N3CCCCC3C)s2)cc1OC (centres undefined),-1.51%
4,CCOC(=O)c1c(NC(=S)NC)sc2c1CCCC2,-0.204%
5,COc1ccc(/C(C)=N/N2CCOCC2)c(O)c1,1.21%
6,COc1ccc(-c2cc3nc(-c4ccccc4)cc(N4CCCC(O)C4)n3n2)cc1 (centres undefined),2.16%
7,CN(C)C(=O)NC(NC(=S)Nc1ccccc1)C(Cl)(Cl)Cl (centres undefined),-1.51%
8,CC1CC(C)CN(CCCNC(=O)CN2C(=O)CSc3ccc(S(=O)(=O)N4CCOCC4)cc32)C1 (centres undefined),0.935%
9,CCc1ccc(OCC(=O)N(Cc2cccs2)C2CCS(=O)(=O)C2)cc1 (centres undefined),1.58%
10,C[C@H](CO)N1C[C@H](C)[C@@H](CN(C)C(=O)Nc2ccccc2)Oc2c(NS(=O)(=O)c3ccccc3)cccc2C1=O,1.01%
11,CC(C)c1ccc(C2/C(=C(\O)c3ccc4c(c3)OCCO4)C(=O)C(=O)N2CCN2CCOCC2)cc1 (centres undefined),-0.545%
12,COc1ncnc(NS(=O)(=O)c2ccc(N)cc2)c1OC,0.0309%
13,O=C(c1ccco1)N1CCN(c2ncccn2)CC1,-0.994%
14,Brc1ccsc1/C=N/Nc1ccccc1,3.32%
15,c1cncc(C2CCCCN2)c1 (centres undefined),0.201%
16,O=S(=O)(c1ccc2nc(N3CCN(c4ccccc4)CC3)ccc2c1)N1CCCCC1,2.08%
17,CC(C)Cn1cnc2c1c(=O)[nH]c(=O)n2Cc1ccccc1,0.91%
18,Cc1ccc(C(O)(COC(=O)C(C)C)COC(=O)C(C)C)c(O)c1,-1.61%
19,Cc1ccc2sc(NNC(=O)c3ccc4c(c3)OCCO4)nc2c1C,-2.4%
20,C=CCOC(=O)C1=C[C@@H](c2coc3ccccc3c2=O)C[C@@H](OCc2ccc(CO)cc2)O1,-1.44%

row,SMILES,activity (protection)
1,CC(C)NCC1CCc2cc(CO)c([N+](=O)[O-])cc2N1 (centres undefined),4.76%
2,O=C(c1cccc(F)c1)N1CCN(Cc2cccc(Br)c2)CC1,-1.52%
3,COc1cc(/C=C(/C#N)C(=O)Nc2ccccc2)ccc1OCc1ccc(C(=O)O)cc1,0.55%
4,CC(C)OC(=O)Nc1ccc(-c2ccc(NC(=O)OC(C)C)cc2Cl)c(Cl)c1,5.2%
5,COc1ccc(C2=NS(=O)(=O)N(C)C(C(=O)NCc3ccccn3)=C2)cc1,-1.14%
6,Cc1cc(C)nc(NC(=O)CSc2nccc(C)n2)n1,-1.49%
7,CCOc1cc(S(=O)(=O)NC2CC(C)(C)NC(C)(C)C2)ccc1Cl,0.451%
8,CN(C)C(=S)Nc1ccc(S(=O)(=O)N2CCCCC2)cc1,-0.577%
9,CCOc1ccc(C(=O)NCCO)cc1,-0.622%
10,Cc1ccc(C2=NS(=O)(=O)N(C)C(C(=O)NC3CCCC3)=C2)cc1,-0.662%
11,CCS(=O)c1scc(-c2ccc(Cl)cc2)c1C#N (centres undefined),-2.44%
12,O=C(/C=C/c1cccc(F)c1)Nc1cc(S(=O)(=O)N2CCOCC2)ccc1Cl,-1.99%
13,CCN(CC)CCCn1c2c(c(SCC(=O)Nc3cccc4ccccc34)nc1=O)CCC2,-1.93%
14,CC1(C)CC(=O)C=C(c2ccc3ccccc3c2)C1,0.346%
15,COCCNC(=O)COCc1cc(-c2ccc3c(c2)OCO3)on1,-0.885%
16,CN(CC(=O)NCc1ccco1)CC(=O)Nc1c(Cl)cccc1Cl,0.145%
17,O=C(NC(=O)c1ccccc1)Nc1cccc(S(=O)(=O)N2CCCCC2)c1,-0.591%
18,CCOC(=O)C1(CC2CCCCO2)CCN(Cc2nccn2-c2cccc(C)c2)CC1 (centres undefined),-2.03%
19,COc1ccc(C(=O)NNC(=O)Cc2ccc(Cl)cc2)cc1,1.34%
